This note sets out measurements from ChEMBL document CHEMBL1961873, “Compounds: GSK PKIS; Assays: Nanosyn kinase panel” (2012).

In test [1] the target is Tyrosine-protein kinase receptor UFO (Homo sapiens) (UniProt P30530). Conditions: at 1 µM.
Test [2] has as its target Tyrosine-protein kinase Blk (Homo sapiens) (UniProt P51451). Conditions: at 0.1 µM.
Test [3] has the same target. Conditions: at 1 µM.
Test [4] addresses T1, Cytoplasmic tyrosine-protein kinase BMX (Homo sapiens) (UniProt P51813).
T1 sequence (whole entry): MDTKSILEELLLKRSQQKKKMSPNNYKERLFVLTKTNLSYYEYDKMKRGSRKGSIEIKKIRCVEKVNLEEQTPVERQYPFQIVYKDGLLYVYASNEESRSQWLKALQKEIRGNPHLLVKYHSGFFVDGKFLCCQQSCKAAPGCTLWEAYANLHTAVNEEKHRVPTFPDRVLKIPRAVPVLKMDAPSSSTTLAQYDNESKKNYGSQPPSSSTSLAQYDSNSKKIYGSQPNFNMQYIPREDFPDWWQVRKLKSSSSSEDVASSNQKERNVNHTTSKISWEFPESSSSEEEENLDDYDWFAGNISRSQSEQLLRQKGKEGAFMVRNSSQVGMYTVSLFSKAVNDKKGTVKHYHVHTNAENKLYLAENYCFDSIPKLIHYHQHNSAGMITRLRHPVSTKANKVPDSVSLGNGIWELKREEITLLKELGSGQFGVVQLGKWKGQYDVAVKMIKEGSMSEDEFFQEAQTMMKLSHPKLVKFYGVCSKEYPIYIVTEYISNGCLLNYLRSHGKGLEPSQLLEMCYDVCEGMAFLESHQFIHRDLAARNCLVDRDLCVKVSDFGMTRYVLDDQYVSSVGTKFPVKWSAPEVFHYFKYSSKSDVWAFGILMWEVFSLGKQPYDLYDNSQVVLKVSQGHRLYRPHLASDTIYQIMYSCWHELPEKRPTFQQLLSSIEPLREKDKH
Conditions: at 0.1 µM.

For test [5], the target named is T1, Cytoplasmic tyrosine-protein kinase BMX (Homo sapiens). Conditions: at 1 µM.
Test [6] addresses Protein-tyrosine kinase 6 (Homo sapiens) (UniProt Q13882). The settings on record: at 0.1 µM.
Test [7] shares this target. Conditions: at 1 µM.
The target in test [8] is Tyrosine-protein kinase BTK (Homo sapiens) (UniProt Q06187). The settings on record: at 0.1 µM.
Sequence of Tyrosine-protein kinase BTK (Homo sapiens) (Q06187 whole entry): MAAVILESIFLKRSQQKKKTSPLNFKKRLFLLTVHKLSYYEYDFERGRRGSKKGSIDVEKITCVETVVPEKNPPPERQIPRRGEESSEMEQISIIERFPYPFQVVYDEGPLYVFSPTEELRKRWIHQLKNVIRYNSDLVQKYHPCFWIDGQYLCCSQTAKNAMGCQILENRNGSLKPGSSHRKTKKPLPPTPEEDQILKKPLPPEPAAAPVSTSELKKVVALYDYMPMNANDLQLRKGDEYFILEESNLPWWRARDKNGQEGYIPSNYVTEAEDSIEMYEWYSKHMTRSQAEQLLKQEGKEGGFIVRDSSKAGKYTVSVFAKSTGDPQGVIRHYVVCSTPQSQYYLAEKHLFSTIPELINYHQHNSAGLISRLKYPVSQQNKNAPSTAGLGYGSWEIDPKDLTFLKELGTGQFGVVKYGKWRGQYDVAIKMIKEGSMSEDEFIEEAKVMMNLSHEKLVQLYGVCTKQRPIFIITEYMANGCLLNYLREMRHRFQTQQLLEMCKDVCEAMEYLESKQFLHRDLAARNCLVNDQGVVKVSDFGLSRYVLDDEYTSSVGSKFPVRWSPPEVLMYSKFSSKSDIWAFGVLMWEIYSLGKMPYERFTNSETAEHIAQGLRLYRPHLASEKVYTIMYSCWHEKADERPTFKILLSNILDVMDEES
For test [9] the target is unchanged. The settings on record: at 1 µM.
The target in test [10] is Tyrosine-protein kinase CSK (Homo sapiens) (UniProt P41240). The settings on record: at 0.1 µM.
Sequence of Tyrosine-protein kinase CSK (Homo sapiens) (P41240 2-450 limits assumed): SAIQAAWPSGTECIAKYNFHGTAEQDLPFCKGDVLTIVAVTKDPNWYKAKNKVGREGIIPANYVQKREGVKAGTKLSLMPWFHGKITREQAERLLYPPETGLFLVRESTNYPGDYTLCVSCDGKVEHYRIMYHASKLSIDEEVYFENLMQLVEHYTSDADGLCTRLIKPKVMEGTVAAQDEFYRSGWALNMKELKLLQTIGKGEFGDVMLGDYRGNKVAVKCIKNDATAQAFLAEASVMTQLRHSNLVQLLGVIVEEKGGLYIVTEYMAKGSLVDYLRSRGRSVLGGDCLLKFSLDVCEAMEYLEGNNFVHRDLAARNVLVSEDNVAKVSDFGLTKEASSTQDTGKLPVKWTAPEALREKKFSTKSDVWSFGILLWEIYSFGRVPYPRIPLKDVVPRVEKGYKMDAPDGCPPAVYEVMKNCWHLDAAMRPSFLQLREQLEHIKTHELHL
Test [11] has the same target. Conditions: at 1 µM.
In test [12] the target is T2, Discoidin domain-containing receptor 2 (Homo sapiens) (UniProt Q16832).
T2 sequence (whole entry): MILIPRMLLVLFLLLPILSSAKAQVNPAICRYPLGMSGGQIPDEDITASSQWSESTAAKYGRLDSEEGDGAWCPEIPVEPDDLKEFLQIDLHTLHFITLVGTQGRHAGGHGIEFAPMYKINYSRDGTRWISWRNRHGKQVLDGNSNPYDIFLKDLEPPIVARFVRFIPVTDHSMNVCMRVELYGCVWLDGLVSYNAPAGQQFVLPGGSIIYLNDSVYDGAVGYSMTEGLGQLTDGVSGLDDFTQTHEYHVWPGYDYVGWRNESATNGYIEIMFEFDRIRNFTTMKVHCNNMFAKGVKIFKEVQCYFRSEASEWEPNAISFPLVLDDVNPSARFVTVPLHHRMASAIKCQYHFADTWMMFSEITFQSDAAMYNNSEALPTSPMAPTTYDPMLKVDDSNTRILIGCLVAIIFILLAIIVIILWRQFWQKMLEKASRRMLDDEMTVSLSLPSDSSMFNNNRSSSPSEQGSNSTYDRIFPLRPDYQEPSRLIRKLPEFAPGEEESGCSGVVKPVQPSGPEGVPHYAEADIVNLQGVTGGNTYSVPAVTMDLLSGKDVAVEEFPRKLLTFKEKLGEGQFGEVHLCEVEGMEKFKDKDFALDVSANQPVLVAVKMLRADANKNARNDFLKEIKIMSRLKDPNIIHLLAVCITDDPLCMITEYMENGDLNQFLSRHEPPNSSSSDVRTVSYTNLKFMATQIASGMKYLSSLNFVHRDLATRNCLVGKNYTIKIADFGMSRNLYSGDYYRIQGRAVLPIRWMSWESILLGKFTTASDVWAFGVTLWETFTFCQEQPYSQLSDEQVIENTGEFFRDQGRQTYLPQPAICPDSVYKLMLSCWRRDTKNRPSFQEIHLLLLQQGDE
The settings on record: at 0.1 µM.

In test [13] the target is T2, Discoidin domain-containing receptor 2 (Homo sapiens). The settings on record: at 1 µM.
In test [14] the target is Epidermal growth factor receptor (Homo sapiens) (UniProt P00533). Conditions: at 0.1 µM.
For test [15] the target is unchanged. The settings on record: at 1 µM.
Test [16] deals with Epidermal growth factor receptor (Homo sapiens), P00533 [L858R]. The settings on record: at 0.1 µM.
Test [17] shares this test system. Conditions: at 1 µM.
In test [18] the test system is Epidermal growth factor receptor (Homo sapiens), P00533 [L861Q]. The settings on record: at 0.1 µM.
Sequence of Epidermal growth factor receptor (Homo sapiens), P00533 [L861Q] (P00533 whole entry L861Q): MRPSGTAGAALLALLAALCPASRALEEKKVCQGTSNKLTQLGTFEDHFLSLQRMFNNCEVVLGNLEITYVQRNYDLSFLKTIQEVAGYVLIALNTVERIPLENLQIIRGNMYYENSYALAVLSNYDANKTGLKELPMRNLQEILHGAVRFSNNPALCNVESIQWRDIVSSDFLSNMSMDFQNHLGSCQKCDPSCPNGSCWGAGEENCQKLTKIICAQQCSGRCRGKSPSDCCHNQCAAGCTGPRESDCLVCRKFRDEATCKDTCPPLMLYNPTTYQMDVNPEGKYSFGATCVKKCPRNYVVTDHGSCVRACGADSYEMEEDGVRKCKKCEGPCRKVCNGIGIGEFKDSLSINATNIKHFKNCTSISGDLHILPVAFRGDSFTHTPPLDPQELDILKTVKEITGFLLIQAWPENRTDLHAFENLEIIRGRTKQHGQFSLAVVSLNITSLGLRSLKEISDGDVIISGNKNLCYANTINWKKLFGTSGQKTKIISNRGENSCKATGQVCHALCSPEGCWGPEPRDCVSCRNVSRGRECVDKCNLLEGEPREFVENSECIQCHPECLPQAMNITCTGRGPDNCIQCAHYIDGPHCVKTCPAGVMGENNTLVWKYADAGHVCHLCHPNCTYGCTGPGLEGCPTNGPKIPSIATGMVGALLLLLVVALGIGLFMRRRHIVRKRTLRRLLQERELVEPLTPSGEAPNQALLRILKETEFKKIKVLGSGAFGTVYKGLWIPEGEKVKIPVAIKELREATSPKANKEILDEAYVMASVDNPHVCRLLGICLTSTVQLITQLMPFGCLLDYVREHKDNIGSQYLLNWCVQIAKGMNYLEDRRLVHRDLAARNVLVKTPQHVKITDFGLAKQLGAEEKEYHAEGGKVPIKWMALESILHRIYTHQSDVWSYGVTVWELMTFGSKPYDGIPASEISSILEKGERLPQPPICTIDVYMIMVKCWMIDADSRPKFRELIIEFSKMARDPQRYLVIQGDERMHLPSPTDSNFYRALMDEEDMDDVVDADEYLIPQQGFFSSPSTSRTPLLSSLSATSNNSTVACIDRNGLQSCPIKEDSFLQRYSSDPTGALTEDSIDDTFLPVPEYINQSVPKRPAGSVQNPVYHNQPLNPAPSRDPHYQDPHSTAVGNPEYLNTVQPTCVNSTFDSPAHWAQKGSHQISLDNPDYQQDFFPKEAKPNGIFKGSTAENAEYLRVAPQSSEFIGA
The test system is the same in test [19]. The settings on record: at 1 µM.
The subject of test [20] is Epidermal growth factor receptor (Homo sapiens), P00533 [T790M]. Conditions: at 0.1 µM.

Sequence of Tyrosine-protein kinase receptor UFO (Homo sapiens) (P30530 whole entry): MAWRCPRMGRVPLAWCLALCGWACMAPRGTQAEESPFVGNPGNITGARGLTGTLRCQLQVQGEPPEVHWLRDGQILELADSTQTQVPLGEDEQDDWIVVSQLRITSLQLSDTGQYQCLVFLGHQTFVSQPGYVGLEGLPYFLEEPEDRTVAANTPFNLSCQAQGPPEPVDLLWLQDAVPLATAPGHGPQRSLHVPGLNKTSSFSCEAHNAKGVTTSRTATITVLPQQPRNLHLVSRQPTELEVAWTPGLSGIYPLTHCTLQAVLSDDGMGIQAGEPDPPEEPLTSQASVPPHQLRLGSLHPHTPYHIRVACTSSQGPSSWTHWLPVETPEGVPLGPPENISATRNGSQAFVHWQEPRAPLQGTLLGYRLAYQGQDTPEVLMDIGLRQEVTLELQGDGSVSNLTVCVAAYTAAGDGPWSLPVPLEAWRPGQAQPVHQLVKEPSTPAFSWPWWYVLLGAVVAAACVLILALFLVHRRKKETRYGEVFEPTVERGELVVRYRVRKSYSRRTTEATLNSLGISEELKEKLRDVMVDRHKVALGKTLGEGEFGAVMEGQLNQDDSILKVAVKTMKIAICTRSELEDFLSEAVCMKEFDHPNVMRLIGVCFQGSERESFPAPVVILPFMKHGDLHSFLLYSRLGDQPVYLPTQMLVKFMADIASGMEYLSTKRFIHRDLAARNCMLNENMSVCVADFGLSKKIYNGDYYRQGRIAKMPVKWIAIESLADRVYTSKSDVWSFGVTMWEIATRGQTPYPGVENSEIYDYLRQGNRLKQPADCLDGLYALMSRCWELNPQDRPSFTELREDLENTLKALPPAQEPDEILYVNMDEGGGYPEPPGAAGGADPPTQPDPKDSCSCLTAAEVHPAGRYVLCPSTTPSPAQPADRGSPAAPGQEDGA
Sequence of Tyrosine-protein kinase Blk (Homo sapiens) (P51451 2-505 limits assumed): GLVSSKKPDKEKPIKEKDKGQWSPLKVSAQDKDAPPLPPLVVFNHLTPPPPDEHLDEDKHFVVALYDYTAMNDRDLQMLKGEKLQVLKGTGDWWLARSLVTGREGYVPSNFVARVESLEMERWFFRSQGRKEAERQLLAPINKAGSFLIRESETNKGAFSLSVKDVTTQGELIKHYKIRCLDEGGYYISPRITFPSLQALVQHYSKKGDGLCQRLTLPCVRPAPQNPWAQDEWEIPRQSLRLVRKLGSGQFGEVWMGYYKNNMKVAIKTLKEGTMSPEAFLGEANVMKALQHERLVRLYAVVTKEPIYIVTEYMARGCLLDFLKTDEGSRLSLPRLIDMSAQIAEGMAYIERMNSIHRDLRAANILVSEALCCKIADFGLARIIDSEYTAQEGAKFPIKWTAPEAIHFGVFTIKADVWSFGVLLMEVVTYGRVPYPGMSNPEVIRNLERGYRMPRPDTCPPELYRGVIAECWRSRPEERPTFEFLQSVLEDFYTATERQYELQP
Sequence of Epidermal growth factor receptor (Homo sapiens), P00533 [T790M] (P00533 whole entry T790M): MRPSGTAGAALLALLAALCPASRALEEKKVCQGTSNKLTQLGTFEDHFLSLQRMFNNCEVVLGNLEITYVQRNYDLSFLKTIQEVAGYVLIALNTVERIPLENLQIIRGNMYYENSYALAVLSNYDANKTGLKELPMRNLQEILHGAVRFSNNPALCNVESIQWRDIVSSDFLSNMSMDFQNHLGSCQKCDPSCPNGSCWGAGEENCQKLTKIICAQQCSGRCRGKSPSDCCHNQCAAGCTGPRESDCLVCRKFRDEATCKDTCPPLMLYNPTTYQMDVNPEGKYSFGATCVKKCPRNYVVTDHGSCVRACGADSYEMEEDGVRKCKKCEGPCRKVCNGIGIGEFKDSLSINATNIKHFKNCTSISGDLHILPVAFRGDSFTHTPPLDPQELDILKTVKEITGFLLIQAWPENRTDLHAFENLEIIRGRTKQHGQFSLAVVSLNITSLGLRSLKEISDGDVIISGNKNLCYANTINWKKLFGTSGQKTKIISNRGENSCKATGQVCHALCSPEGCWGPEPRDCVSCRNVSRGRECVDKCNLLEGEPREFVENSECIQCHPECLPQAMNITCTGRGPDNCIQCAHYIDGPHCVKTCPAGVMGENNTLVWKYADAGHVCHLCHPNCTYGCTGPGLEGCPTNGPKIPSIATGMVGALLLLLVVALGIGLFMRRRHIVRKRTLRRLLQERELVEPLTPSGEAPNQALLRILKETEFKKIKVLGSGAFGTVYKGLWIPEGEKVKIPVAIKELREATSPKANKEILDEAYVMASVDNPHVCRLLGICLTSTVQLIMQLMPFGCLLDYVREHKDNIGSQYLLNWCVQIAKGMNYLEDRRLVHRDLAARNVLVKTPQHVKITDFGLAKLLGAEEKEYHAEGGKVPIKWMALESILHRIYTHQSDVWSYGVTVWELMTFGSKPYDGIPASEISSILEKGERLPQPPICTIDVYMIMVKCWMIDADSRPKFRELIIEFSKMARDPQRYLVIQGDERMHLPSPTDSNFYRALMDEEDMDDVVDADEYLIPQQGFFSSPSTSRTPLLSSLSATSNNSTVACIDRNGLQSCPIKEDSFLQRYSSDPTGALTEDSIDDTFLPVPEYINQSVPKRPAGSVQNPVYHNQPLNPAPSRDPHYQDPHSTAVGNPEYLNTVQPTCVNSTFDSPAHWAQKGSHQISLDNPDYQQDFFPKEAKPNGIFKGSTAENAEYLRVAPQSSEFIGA

Regarding `COc1ccc(-c2nn3ncccc3c2-c2ccnc(Nc3ccc4c(c3)OCCO4)n2)cc1`, the inhibition in test [1] was 8.45%; in [2], 5.51%; in [3] it was 39.5%; in [4], 0.12%; in test [5], 8.65%; in test [6] it was 12%. Also, the inhibition was 67.5% in test [7]; 0.65% in test [8]; 3.53% in [9]; -0.27% in [10]; 2.25% in test [11]; 17.7% in [12]. In addition, the inhibition in [13] was determined as 79.8%; in test [14], 0.51%; in test [15], 34.1%; in test [16], 8.22%; in [17], 57.4%; in [18], 5.78%. Further, the results for the inhibition in [19] and in test [20] were 34.3% and 0.7%, respectively.
As for `CCn1c(-c2nonc2N)nc2c(C#CC(C)(C)O)nc(OC[C@H](N)c3ccccc3)cc21`, the inhibition was -3% in test [1]; 3.73% in test [2]; 2.85% in test [3]; 3.88% in [4]; 5.18% in test [5]; 2.66% in [6]. The inhibition is 2.72% in test [7]; 0.09% in [8]; 0.56% in test [9]; -1.53% in [10]; 2.13% in [11]; 1.12% in test [12]. The inhibition was 1.65% in [13]; 2.01% in test [14]; 13.4% in test [15]; 1.93% in test [16]; 1.86% in test [17]; -0.13% in test [18]. Besides, the inhibition in [19] was found to be 2.36%; in test [20], 1.22%.
`Fc1ccc(-c2nn3ncccc3c2-c2ccnc(Nc3ccc4c(c3)OCCO4)n2)cc1`: the inhibition in [1] was -5.61%; in test [2], 14.4%; in test [3], 71.2%; in test [4] it was 15%; in test [5], 49.4%; in test [6] it was 17.1%. Moreover, the inhibition in test [7] was 67.8%; in test [8], -1.09%; in test [9], 5.26%; in [10] it was 3.81%; in test [11], 12.4%; in test [12] it was 37.2%. The inhibition in [13] amounted to 82.5%; in test [14], 59.5%; in test [15], 82.1%; in [16] it was 88.3%; in [17], 98.4%; in [18], 63.6%. Further, the values for the inhibition in [19] and in test [20] were 89.5% and 15.3%, respectively.
In the case of `O=S(=O)(CCNCc1ccc(-c2ccc3ncnc(Nc4ccc(OCc5cccc(F)c5)c(Cl)c4)c3c2)o1)c1ccccc1`, the inhibition in [1] is -5.93%; in test [2] it was 2.67%; in [3] it was 6.67%; in test [4] it was 5.7%; in [5], 6.77%; in test [6], 6.2%. Also, the inhibition in [7] was 6.15%; in test [8] it was -0.83%; in test [9], 1.59%; in test [10], 7.31%; in [11], 6.6%; in test [12], 5.04%. Moreover, the inhibition in test [13] is 6.18%; in test [14] it was 65.3%; in test [15], 83.3%; in [16] it was 32.6%; in [17], 79.5%; in [18] it was 39.2%. For the same compound, the inhibition is 78.2% in test [19] and 2.92% in [20].
In the case of `CNC(=O)c1cncc(/C=C/c2ccccc2Cl)c1`, the inhibition in test [1] is -0.52%; in [2] it was 3.84%; in test [3], 4.55%; in [4], 1.47%; in [5], 8.42%; in test [6] it was 0.17%. Also, the inhibition is 10% in [7]; 1.39% in test [8]; 2.01% in test [9]; 0.04% in test [10]; 6% in [11]; -0.31% in test [12]. Besides, the inhibition in test [13] came to 6.62%; in test [14] it was 2.35%; in [15], 6.18%; in test [16], 1.57%; in test [17], 10.9%; in [18] it was 1.06%. The figures for the inhibition in test [19] and in [20] were 7.25% and -0.23%, respectively.
Regarding `Nc1ncc(-c2cccc(S(N)(=O)=O)c2)c2scc(-c3ccc(F)c(Cl)c3)c12`, the inhibition in test [1] is -2.44%; in test [2] it was 5.6%; in test [3], 28.2%; in test [4], 14.5%; in [5], 56.5%; in test [6], 7.08%. For the same compound, the inhibition in [7] was found to be 47.5%; in test [8], 3.15%; in [9] it was 25.1%; in [10] it was 23.1%; in test [11] it was 73.3%; in [12], 2.61%. Further, the inhibition in [13] is 11.2%; in test [14], 0.5%; in test [15] it was 14.2%; in test [16] it was 5.06%; in [17], 23.1%; in test [18] it was 5.17%. In addition, the inhibition was determined as 10.2% in test [19] and 3.18% in test [20].
